HTT ATP protect – Huntington cell model cytoprotection by ATP luminescence; AID 1471; actives 0.14% (n = 230,000); PC12 HTT-Q103 induced, cytoprotection, ATP luminescence, 40 h; Potency, µM (titrated, usually from 56.4 µM), without a hit: cytoprotection (ATP increase), actives largely listed as activators; also: potency is read from the fitted curve at half-maximal effect; % of control where 0% means no effect; nearly all actives have a fitted effect of over 45% in size
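Cells were plated at 1500 per well in phenol red-free DMEM with 5% equine and 5% calf serum. Tebufenozide (100 nM final) and compounds were added, then ATPlite reagent, and luminescence was read.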
HTT aggregate – inhibitors of mutant huntingtin aggregate formation in PC12 cells | PC12 HttQ103-GFP aggregates, Acumen cytometry, 40 h | Potency, µM (series often up to 46.1 µM), inactives show at the top dose activity change, negative = inhibition, hits mostly inhibitors | actives 1.1% (n = 220,000) | AID 1688; also: potency is read from the fitted curve at half-maximal effect; % is scaled to controls: 0 for no effect and ±100 for the full control effect; nearly all actives have a fitted effect of over 60% in size
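Using laser scanning cytometry, GFP-positive aggregates were counted after lysis of PC12 cells induced with 100 nM tebufenozide to express HTT exon 1 Q103–GFP. Compounds were tested in titration.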
CBFb-RUNX1 inh – CBF-beta/RUNX1 interaction disruption; Q01196+Q13951; AlphaScreen CBFb-His/RUNX1-biotin binding, biochemical; Potency, µM (titrated, usually from 59.8 µM), for inactives: at the highest dose activity, negative = inhibition, usual class: inhibitors; 230,000 tested, under 10 active; also: % of control where 0% means no effect
Target sequence (Q01196 whole entry, looked up): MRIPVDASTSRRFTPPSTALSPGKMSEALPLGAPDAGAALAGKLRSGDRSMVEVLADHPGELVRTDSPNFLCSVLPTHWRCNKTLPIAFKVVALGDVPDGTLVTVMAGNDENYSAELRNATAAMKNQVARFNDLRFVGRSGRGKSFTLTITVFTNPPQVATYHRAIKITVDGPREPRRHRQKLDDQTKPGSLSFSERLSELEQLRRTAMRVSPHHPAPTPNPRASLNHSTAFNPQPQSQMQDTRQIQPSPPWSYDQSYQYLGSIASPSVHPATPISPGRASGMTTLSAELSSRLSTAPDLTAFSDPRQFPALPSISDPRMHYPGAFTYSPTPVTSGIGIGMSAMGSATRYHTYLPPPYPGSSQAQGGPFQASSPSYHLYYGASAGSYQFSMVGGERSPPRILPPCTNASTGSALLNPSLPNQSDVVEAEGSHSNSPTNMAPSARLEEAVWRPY
Target sequence (Q13951 whole entry, looked up): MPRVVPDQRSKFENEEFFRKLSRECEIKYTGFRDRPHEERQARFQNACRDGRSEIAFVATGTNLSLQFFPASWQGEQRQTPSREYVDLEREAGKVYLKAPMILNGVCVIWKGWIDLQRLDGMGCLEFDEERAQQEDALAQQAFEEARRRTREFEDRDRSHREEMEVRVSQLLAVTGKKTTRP
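AlphaScreen binding: CBFb-His and RUNX1-biotin (30 nM each) preincubated 20 min, compound added for 15 min, then nickel and streptavidin beads for 90 min, all at room temperature. Disruption of the interaction by any mechanism counts as activity.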
HPGD inh – blocks human HPGD enzyme activity | P15428 | purified HPGD, NADH fluorescence kinetic, PGE2 substrate | Potency, µM, inactives show top-dose activity change, negative = inhibition, most hits filed as inhibitors | actives 4.3% (n = 150,000); active = well fitted inhibition curve with a large enough effect, not every such curve was filed as active; inconclusive = small, poorly fitted or top-dose-only effect, or another doubt; inactive = no such curve, though single readings can be large or run the other way; also: potency is read from the fitted curve at half-maximal effect; % is scaled to controls: 0 for no effect and ±100 for the full control effect
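NADH formation kinetics: reaction with 30 uM PGE2 and 1 mM NAD+ (final), 20 nM enzyme, Tris-HCl pH 8 with Tween 20, after 15 min compound preincubation at room temperature. Fluorescence change, last versus first of five reads.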
PNC assembly inh – perinucleolar compartment assembly inhibition; AID 2417; activity change (PNC), negative = inhibition, % at 10 µM; actives 3.1% (n = 140,000); PC3M PTB-GFP, PNC prevalence imaging, 16 h; hits give low values;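 active = readout at or below -70, meaning at least 70% loss of cells showing the perinucleolar compartment, a nuclear body marking cancer cells; inconclusive = readout between -30 and a set limit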;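 also: plate controls were DMSO wells for no effect and camptothecin positive control wells for full effect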
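Read-out is percentage of cells bearing a perinucleolar compartment, from automated 20x imaging of fixed, Hoechst-stained PC3M PTB-GFP cells. Cells were seeded 4 h, then exposed 16 h to compound (23 nl of library stock) in duplicate plates.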
ALDH1A1 block – blocks purified human ALDH1A1 activity; Purified ALDH1A1, NADH fluorescence, propionaldehyde substrate; Potency, µM (highest dose often 75.3 µM), without a hit: at the top dose activity, negative = inhibition, most hits filed as inhibitors; actives 7.3% (n = 220,000); AID 1030; active = well fitted inhibition curve with a large enough effect, not every such curve was filed as active; inconclusive = small, poorly fitted or top-dose-only effect, or another doubt; inactive = no such curve, though single readings can be large or run the other way;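 also: potency is read from the fitted curve at half-maximal effect; plate controls were no enzyme wells and a reference inhibitor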
The depositor's hits bear a star; ! = a repeat was not active; [ ] = dose if it differs, or a comment. Only some compounds are listed: those with a hit (about 11% of all), similar ones and a draw of the others. Unless noted, calls follow the shape of the dose curve; as a rule, active = well fitted curve in the direction sought with a large enough effect; inconclusive = small, poorly fitted or top-dose-only effect, or another doubt; inactive = no such curve, though single readings can be large; an effect the other way counts as inactive or inconclusive.

Results for CCCN(CCC)C1Cc2cc(OC)c(OC)cc2C1 ?
HTT ATP protect: -48%; CBFb-RUNX1 inh: 18%; HPGD inh: -17%; ALDH1A1 block: 22µM*!

What do the screens show for `O=c1c2ccccc2nc(CNCC2CCCO2)n1-c1ccc(F)cc1` (configuration not stated)?
HTT ATP protect: 8%[10 µM]; HTT aggregate: 16%; CBFb-RUNX1 inh: 2%; ALDH1A1 block: inconclusive

What do the screens show for `[CH3][Hg][Cl]`?
HTT ATP protect: -93%; CBFb-RUNX1 inh: 24%[21.7 µM]; HPGD inh: inconclusive; ALDH1A1 block: 0.71µM*

How did CC(C)c1ccc(N2C(=O)NC(=O)/C(=C/c3cnc(-c4ccccc4)nc3)C2=O)cc1 do in these assays?
HTT ATP protect: 5%[10 µM]; HTT aggregate: 6%; CBFb-RUNX1 inh: 7%; HPGD inh: 13µM*; PNC assembly inh: -26; ALDH1A1 block: 19µM*

How did C=CCc1ccc(O)c(OC)c1 do in these assays?
HTT ATP protect: 20%[1.9 µM]; HTT aggregate: 4%; CBFb-RUNX1 inh: 12%[21.7 µM]; HPGD inh: 2%; ALDH1A1 block: 14µM*!

What do the screens show for `O=C(N1CCOCC1)C1(c2ccccc2)CCNCC1`?
HTT ATP protect: 14%[10 µM]; HPGD inh: 1%; ALDH1A1 block: 12%[13.5 µM]

How did c1ccc(-c2nc(N3CCOCC3)s[n+]2-c2ccccc2)cc1 do in these assays?
HTT aggregate: -7%; CBFb-RUNX1 inh: 6%; HPGD inh: 10µM*; PNC assembly inh: 64; ALDH1A1 block: 1.8µM*

How did O=C1/C(=C\c2ccc(Cl)cc2Cl)N2CCC1CC2 do in these assays?
HTT ATP protect: -3%[10 µM]; HTT aggregate: -4%[9.22 µM]; CBFb-RUNX1 inh: 5%

Results for Cc1ccc(C)c(OCC(=O)N2CCCN(C)CC2)c1 ?
HTT ATP protect: 2%[1.9 µM]; HTT aggregate: 29%; CBFb-RUNX1 inh: 3%; HPGD inh: -1%; PNC assembly inh: -112*; ALDH1A1 block: 1%

Results for Cc1oc2ccc(OC(=O)N(C)C)cc2c1C(=O)OC(C)C ?
HTT ATP protect: 0%[10 µM]; HTT aggregate: -29%; CBFb-RUNX1 inh: 18%; HPGD inh: -9%; PNC assembly inh: -1; ALDH1A1 block: -4%

What do the screens show for `Cc1nn(Cc2ccccc2)c(C)c1C(=O)OCC(=O)NCc1ccco1`?
HTT ATP protect: 21%[10 µM]; HTT aggregate: -11%; CBFb-RUNX1 inh: -3%; HPGD inh: -10%; PNC assembly inh: -12; ALDH1A1 block: 15%

How did CN1C(=O)C(=Cc2sc(=O)n(-c3ccccc3)c2N(C)C)C(=O)N(C)C1=O do in these assays?
HTT ATP protect: -6%[10 µM]; HTT aggregate: 7%[9.22 µM]; CBFb-RUNX1 inh: 8%

What do the screens show for `Cn1c(=O)c2c(nc(N/N=C/c3c(O)n(C4CCCCC4)c(=S)[nH]c3=O)n2C)n(C)c1=O`?
HTT ATP protect: -3%[10 µM]; HTT aggregate: -19%[9.22 µM]; CBFb-RUNX1 inh: -11%

What do the screens show for `CN1/C(=C\C=Nc2ccccc2)C(C)(C)c2ccccc21`?
HTT ATP protect: 8%; HTT aggregate: -12%; CBFb-RUNX1 inh: -5%; PNC assembly inh: 13; ALDH1A1 block: 1%

Results for CC(N=Cc1c(O)[nH]c(=O)[nH]c1=O)c1ccccc1 (configuration not stated) ?
HTT ATP protect: 5%; HTT aggregate: -3%; CBFb-RUNX1 inh: -3%; HPGD inh: 28µM*; PNC assembly inh: -24; ALDH1A1 block: inconclusive

How did O=C1/C(=C\c2cc3c(cc2Cl)OCO3)N2CCC1CC2 do in these assays?
HTT ATP protect: 14%[10 µM]; HTT aggregate: -6%; CBFb-RUNX1 inh: -12%; HPGD inh: 28µM*; PNC assembly inh: 20; ALDH1A1 block: -10%

How did O=C(Nc1cccc(F)c1)N1CCCC2(CCN(C(=O)Oc3ccccc3)CC2)C1 do in these assays?
HTT ATP protect: -8%; HPGD inh: -15%; ALDH1A1 block: -1%

What do the screens show for `CCCc1[nH]nc2c1C1(C(=O)N(Cc3ccccc3)c3ccccc31)C(C(=O)OC)=C(N)O2` (configuration not stated)?
HTT ATP protect: 2%; HTT aggregate: 8%; CBFb-RUNX1 inh: -1%; HPGD inh: 7%; PNC assembly inh: 48; ALDH1A1 block: -13%

What do the screens show for `CC(c1ccc(F)cc1)n1cc(C(=O)NCc2ccc3c(c2)OCO3)nn1` (configuration not stated)?
HTT ATP protect: -15%; HTT aggregate: 4%; CBFb-RUNX1 inh: 0%; PNC assembly inh: -90*; ALDH1A1 block: 1%

How did Cc1nn(-c2ccccc2)c2c1C(c1ccc(F)cc1F)C(C#N)=C(N)O2 (configuration not stated) do in these assays?
HTT ATP protect: 0%; HTT aggregate: 5%; CBFb-RUNX1 inh: -1%; HPGD inh: 28µM*; PNC assembly inh: inconclusive; ALDH1A1 block: 13µM*

What do the screens show for `COC(=O)[C@H]1[C@H](c2ccccc2)C(=O)[C@@]2(O)c3ccccc3O[C@@]12c1ccccc1`?
HTT ATP protect: 5%[10 µM]; CBFb-RUNX1 inh: 13%[13.1 µM]; ALDH1A1 block: 1%[13.5 µM]

Results for Cc1cccc(N2C(=O)NC(=O)/C(=C\C=C\c3ccco3)C2=O)c1 ?
HTT ATP protect: -29%[10 µM]; HTT aggregate: 26%[9.22 µM]; CBFb-RUNX1 inh: -30%

Results for COc1cc2c(cc1OC)[C@]13CCN4CC5=CCO[C@@H]6CC(=O)N2[C@@H]1[C@H]6[C@@H]5C[C@H]43 ?
HTT ATP protect: 6%

How did CSc1ccc2c(c1)c(CCN)c(C)n2Cc1ccccc1Cl do in these assays?
HTT ATP protect: -14%[10 µM]; HPGD inh: -10%; ALDH1A1 block: 18%[13.5 µM]

Results for Cc1cc(OC(=O)c2cccs2)c2c3c(c(=O)oc2c1)CCCC3 ?
HTT ATP protect: 29%[10 µM]; HTT aggregate: 25µM*; CBFb-RUNX1 inh: 3%; HPGD inh: -6%; PNC assembly inh: 22; ALDH1A1 block: 13µM*

What do the screens show for `CC1(C)C(C=C(Cl)Cl)C1C(=O)OC(C#N)c1cccc(Oc2ccccc2)c1` (configuration not stated)?
HTT ATP protect: -11%; CBFb-RUNX1 inh: inconclusive; HPGD inh: -3%; ALDH1A1 block: 25µM*!

How did c1ccc2c(c1)OCC(C1=NCCN1)O2 (configuration not stated) do in these assays?
HTT ATP protect: 16µM*; HTT aggregate: 17%; CBFb-RUNX1 inh: inconclusive; HPGD inh: 4%; PNC assembly inh: -3; ALDH1A1 block: inconclusive
